# Experimental data reported in PubChem BioAssay (NCI).
# The panel holds about 83,000 compounds, 20% with a hit somewhere; the sample as a whole holds those more often.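 Negative percent growth values reflect cell death: -40 means 40% of the cells present at the start died, and -100 means all died.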 Values without a mark were called inactive. Calls of active or inactive are those of the source. The calls were made as follows: active = growth percent below 10; inactive = the rest.
# How the values were obtained:
# Test in all cases: NCI-60 one-dose screen, 48 h (100 = growth as untreated, 0 = no growth, -100 = all killed)
# Details in all cases: 10 µM unless noted
# DU-145 prostate = tested on: DU-145 prostate
# MALME-3M melanoma = tested on: MALME-3M melanoma
# MDA-MB-231 breast = tested on: MDA-MB-231 breast
# RXF 393 renal = tested on: RXF 393 renal
# SF-268 CNS = tested on: SF-268 CNS
# SF-295 CNS = tested on: SF-295 CNS
# SF-539 CNS = tested on: SF-539 CNS
# UACC-257 melanoma = tested on: UACC-257 melanoma
# HCT-15 colon = tested on: HCT-15 colon
# HT29 colon = tested on: HT29 colon
# SNB-75 CNS = tested on: SNB-75 CNS
# U251 CNS = tested on: U251 CNS
# PC-3 prostate = tested on: PC-3 prostate
# SK-MEL-5 melanoma = tested on: SK-MEL-5 melanoma
# UACC-62 melanoma = tested on: UACC-62 melanoma
# LOX IMVI melanoma = tested on: LOX IMVI melanoma
# SK-MEL-28 melanoma = tested on: SK-MEL-28 melanoma
# K-562 leukemia = tested on: K-562 leukemia
# M14 melanoma = tested on: M14 melanoma
# SNB-19 CNS = tested on: SNB-19 CNS
Structure (SMILES),growth (DU-145 prostate),growth (MALME-3M melanoma),growth (MDA-MB-231 breast),growth (RXF 393 renal),growth (SF-268 CNS),growth (SF-295 CNS),growth (SF-539 CNS),growth (UACC-257 melanoma),growth (HCT-15 colon),growth (HT29 colon),growth (SNB-75 CNS),growth (U251 CNS),growth (PC-3 prostate),growth (SK-MEL-5 melanoma),growth (UACC-62 melanoma),growth (LOX IMVI melanoma),growth (SK-MEL-28 melanoma),growth (K-562 leukemia),growth (M14 melanoma),growth (SNB-19 CNS)
N#Cc1c(N)nc2c(nnn2-c2cccc(Br)c2)c1N,109%,115%,89%,111%,97.1%,107%,105%,106%,104%,102%,97.6%,93%,91.6%,96.4%,95.6%,102%,117%,–,–,–
CCCCCCCCN(CCCCCCCC)C(=N)c1ccnc2ccccc12,–,-78.5% (active),-77.2% (active),-87.8% (active),-71.8% (active),-84.4% (active),-87.6% (active),-68.9% (active),-88.2% (active),-87.1% (active),-95.7% (active),-95.6% (active),-88.7% (active),-96.6% (active),-74.5% (active),-100% (active),-86% (active),-52.7% (active),-84.6% (active),-70.8% (active)
CCOC(=O)C(O)C(O)(c1ccccc1)c1ccccc1 (centres undefined),–,103%,94.4%,113%,95.4%,95.6%,94.5%,106%,98%,99.7%,89.7%,97.3%,96.8%,97.6%,98.5%,102%,95.8%,98%,101%,114%
COc1c(C)cnc(CSc2nc(-c3ccc(C)cc3)cn2-c2ccc(Cl)cc2)c1C,107%,93.4%,88.5%,108%,99.6%,110%,105%,91.5%,98%,73.8%,98.7%,104%,81.7%,105%,81.8%,96.5%,97.4%,–,–,93.7%
O=C(NCOC(O)C(Cl)(Cl)Cl)NCOC(O)C(Cl)(Cl)Cl (centres undefined),–,99.5%,106%,125%,105%,93.8%,90.4%,94.9%,95.8%,94.4%,85.6%,102%,95.6%,102%,98.8%,97.7%,92.8%,22.2%,100%,98.4%
CN1CCC(=C2c3ccccc3C=Cc3ccccc32)CC1,–,105%,8.64% (active),51.6%,79.8%,88.1%,87.4%,81.7%,73.7%,61.9%,47.8%,59.8%,64.9%,68.6%,82.5%,72.1%,85.9%,–,91.7%,91.7%
O=C(Nc1ccccc1)c1sc(-c2cccc(C(F)(F)F)c2)cc1O,82.4%,81.4%,91.9%,102%,82.8%,82.9%,42.2%,46.9%,69.5%,93.7%,78.5%,51.6%,81%,18.4%,23.3%,86.4%,53%,–,–,69.6%
CCOc1cc(N)ccc1C(=O)NCCCN(CC)CC,–,96.3%,93.2%,90.7%,103%,103%,100%,102%,106%,102%,85%,104%,101%,100%,95.5%,100%,97.5%,80.3%,96.1%,102%
Cc1nn(-c2ccccc2)c2c1C(c1ccc([N+](=O)[O-])cc1)C(C#N)=C(N)O2 (centres undefined),111%,–,87.4%,99.2%,108%,–,95.9%,88.1%,106%,105%,87.7%,110%,102%,122%,96.1%,101%,116%,–,106%,102%
COc1cc(-c2ccc(N=Nc3c(O)c(C(=O)Nc4ccccc4OC)cc4ccccc34)c(OC)c2)ccc1N=Nc1c(O)c(C(=O)Nc2ccccc2OC)cc2ccccc12,–,90.6%,76.2%,93.1%,87.5%,95.1%,103%,109%,101%,108%,74.8%,94%,93.4%,98.9%,101%,86.3%,97.4%,90.6%,90.7%,96%
CN1CCN(C2=C(Cl)C(=O)c3ccccc3C2=O)CC1,–,4.5% (active),41.6%,101%,–,84.1%,105%,56.5%,33%,66.7%,90.9%,87%,60.5%,26.8%,32.9%,11.4%,73.8%,23.1%,–,93.1%
Cc1ccc(C)c2c1C(=O)OC2=O,–,87.8%,106%,127%,98.8%,96.2%,99.7%,102%,101%,93.1%,91.2%,104%,97.7%,102%,101%,98.4%,92.9%,78.9%,102%,107%
Cc1ccccc1NC(=O)CN(C)C,–,87.2%,105%,124%,103%,97.3%,98.3%,99.3%,105%,90.9%,92.6%,104%,98.3%,105%,99.3%,99.9%,96.9%,0.938% (active),104%,98.8%
Cn1nnnc1-c1ccc(N)cc1,99%,99.1%,106%,111%,91.7%,98.1%,98.8%,106%,98.9%,95%,88.4%,100%,93.9%,102%,99.7%,95.1%,103%,–,–,105%
COc1ccc(-n2nnc(C(=O)NCCc3c[nH]c4ccc(F)cc34)c2C)cc1,107%,106%,97.8%,105%,97.3%,102%,103%,87.7%,104%,86.4%,93.7%,92.4%,87.4%,102%,98.4%,98.6%,109%,–,–,105%
